High-throughput results deposited in PubChem by National Center for Advancing Translational Sciences (NCATS).
Only some compounds are listed: those with a hit (about 12% of all), similar ones and a draw of the others.
HP1b binding inh: inhibitors of HP1-beta chromodomain binding to methylated histone tails; P83916; AlphaScreen HP1-beta / biotin-H3K9me3 peptide binding; Potency, µM (series often up to 114 µM), without a hit: at the top dose activity change, negative = inhibition, hits mostly inhibitors; actives 0.56% (n = 390,000); further: potency means the concentration at half of the fitted maximal effect; nearly all actives have a fitted effect of over 70% in size
Target sequence (P83916 whole entry, looked up): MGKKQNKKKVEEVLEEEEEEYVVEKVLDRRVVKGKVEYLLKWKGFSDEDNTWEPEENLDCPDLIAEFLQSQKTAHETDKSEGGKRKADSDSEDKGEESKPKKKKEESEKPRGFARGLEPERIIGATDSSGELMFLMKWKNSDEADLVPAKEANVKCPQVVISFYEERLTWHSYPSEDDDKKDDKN
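Compound inhibition of the preformed complex between 50 nM HP1-beta and 50 nM biotinylated H3K9me3 peptide was read by AlphaScreen. Buffer was PBS pH 7.4 with 0.01% Tween-20. Incubations ran 30 min at room temperature, with 10 ug/mL donor/acceptor beads.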
G9a block: blocks human histone lysine methyltransferase G9a | Potency, µM (doses to about 102 µM), for the others: at the top dose activity, negative = inhibition, actives largely listed as inhibitors | AID 504332 | G9a H3K9 monomethylation, AlphaScreen, 2 h | actives 8.8% (n = 350,000); further: potency means the concentration at half of the fitted maximal effect; on the % scale 0 is the no-effect control and ±100 the full control effect; nearly all actives have a fitted effect of over 75% in size
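Quantitative HTS format: methyltransferase activity on a biotin-tagged H3K9 peptide is measured by AlphaScreen, using a rabbit anti-monomethyl-H3K9 antibody with streptavidin donor and anti-IgG acceptor beads. Final levels are 20 nM enzyme, 500 nM peptide, 20 uM SAM; 2 h RT.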
BAZ2B inh: inhibitors of human BAZ2B bromodomain; AlphaScreen BAZ2B-H3K14Ac peptide displacement; Potency, µM (titrated, usually from 114 µM), inactives show at the highest dose activity change, negative = inhibition, most hits filed as inhibitors; AID 504333; actives 4.4% (n = 360,000); further: potency means the concentration at half of the fitted maximal effect; on the % scale 0 is the no-effect control and ±100 the full control effect; nearly all actives have a fitted effect of over 60% in size
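BAZ2B 50 nM plus b-H3(5-23)K14Ac 50 nM, PBS pH 7.4/0.01% Tween-20, 30 min RT; compound added (max 110 uM), 30 min RT; streptavidin donor/Ni-chelate acceptor beads 10 ug/mL final, 20 min dark; AlphaScreen read.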
PLK1 PBD inh: blocks phosphopeptide binding to human PLK1 polo-box domain; actives 2.8% (n = 360,000); Potency, µM, for the others: max response, negative = inhibition, hits mostly inhibitors; P53350; AID 720504; Plk1 PBD binding of FITC phosphopeptide, fluorescence polarization; further: potency means the concentration at half of the fitted maximal effect; series mostly up to about 57 µM; on the % scale 0 is the no-effect control and ±100 the full control effect; nearly all actives have a fitted effect of over 65% in size
JMJD2A Tudor: JMJD2A Tudor domain (human) inhibition; O75164; AlphaScreen JMJD2A-Tudor / H3K4me3 peptide binding; Potency, µM (highest dose often 114 µM), inactives show at the highest dose activity change, negative = inhibition, most hits filed as inhibitors; actives 4.4% (n = 390,000); further: potency means the concentration at half of the fitted maximal effect; on the % scale 0 is the no-effect control and ±100 the full control effect; nearly all actives have a fitted effect of over 50% in size
PI5P4K alpha inh: blocks human PI5P4K alpha kinase activity | P48426 | PI5P4Kalpha enzyme, ADP-Glo luminescence, 60 min; hits give low values | max response, % | actives 1.2% (n = 330,000); active means max response of -50% or lower; inconclusive means between -30% and -50%; inactive means -30% or higher; further: value at the top dose of about 77 µM; on the % scale 0 is the no-effect control and ±100 the full control effect
Target sequence (P48426 whole entry, looked up): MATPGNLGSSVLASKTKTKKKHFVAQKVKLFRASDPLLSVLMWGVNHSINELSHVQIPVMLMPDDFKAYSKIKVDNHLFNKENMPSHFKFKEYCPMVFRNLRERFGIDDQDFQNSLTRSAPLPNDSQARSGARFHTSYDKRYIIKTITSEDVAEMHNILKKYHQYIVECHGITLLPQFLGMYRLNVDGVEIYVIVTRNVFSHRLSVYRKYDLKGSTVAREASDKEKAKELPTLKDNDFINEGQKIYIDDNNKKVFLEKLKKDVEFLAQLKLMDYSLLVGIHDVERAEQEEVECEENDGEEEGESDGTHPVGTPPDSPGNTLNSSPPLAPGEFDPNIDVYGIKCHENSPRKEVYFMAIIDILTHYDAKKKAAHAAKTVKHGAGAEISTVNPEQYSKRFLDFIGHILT
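Enzyme plus substrate dispensed, test compounds pinned in, then ATP (5 microM final) added. After 60 min at RT, ADP-Glo reagent 1 for 45 min and reagent 2 for 30 min preceded luminescence imaging.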
An asterisk follows results filed as active; ? = inconclusive; . = no result given; ! = not confirmed by another sample; [ ] = dose if it differs, or a comment. Unless noted, the call rests on the fitted dose curve; in most records, active means well fitted curve in the direction sought with a large enough effect; inconclusive means small, poorly fitted or top-dose-only effect, or another doubt; inactive means no such curve, though single readings can be large; an effect the other way counts as inactive or inconclusive.

SMILES	HP1b binding inh	G9a block	BAZ2B inh	PLK1 PBD inh	JMJD2A Tudor	PI5P4K alpha inh
CN(C)C1C(=O)C(C(N)=O)=C(O)C2(O)C(=O)C3=C(O)c4c(O)cccc4C(C)(O)C3CC12 (stereo unspecified)	-12%	?	13µM*	-26%	40µM*	-9
CCC1CN2CCC1CC2C(O)c1ccnc2ccc(OC)cc12 (stereo unspecified)	.	6%[2.33 µM]	.	.	.	.
Cc1ccc(-n2c(/C=C\c3ccc(F)c(F)c3)nc3ccccc3c2=O)c(C)c1	16%	12%[59 µM]	2%	.	-17%	.
C=CCn1c(O)c(C(C)=NCCO)c(=O)[nH]c1=O	-2%	25%[2.33 µM]	-1%	-10%	-15%	.
C[C@]12C=CC(=O)C=C1CC[C@@H]1[C@@H]2CC[C@@]2(C)[C@H]1CC[C@]2(C)O	.	31%[59 µM]	.	.	.	.
CN(C)c1ccc(P(=O)(OC2CCCCC2)C(Nc2ccccc2)c2cccnc2)cc1 (stereo unspecified)	-17%	.	40µM*	-2%	-21%	0
CC12CN3CC(C)(CN(C1)P3(=O)Oc1ccccc1)C2=O (stereo unspecified)	2%	40µM*	-6%	3%	-33%	-3
N#CSCC(=O)N1c2ccccc2CCc2ccccc21	44%	?	-6%	11µM*	-9%	6
CNC(=O)C[C@H]1CC[C@@H]2NC[C@H](O)COC[C@H]2O1	.	.	.	0%	.	16
c1ccc(CN2CCc3nc4ccccc4cc3C2)cc1	21%	10%	-17%	-8%	-17%	2
Cc1ccc(N=Nc2cc(C)ccc2N)cc1	?	.	7.9µM*	-12%	?	1
COc1ccc(-n2c(-c3ccco3)nc3c(cnn3-c3ccc(Cl)cc3)c2=O)cc1	20%	?	.	.	-25%	.
O=C1C2CC=CCC2C(=O)N1SC(Cl)(Cl)Cl (stereo unspecified)	.	1.6µM*	.	.	.	.
COc1cccc(/C=C/c2nc3ccccc3c(=O)n2-c2ccc(Cl)cc2)c1OC	30%	6%[59 µM]	2%	.	-16%	.
COc1ccc2[nH]c(C)c(CCNCc3cc(OC)c4c(c3)OCO4)c2c1	?	?	45µM*	-12%	1.3µM*	-4
O=Cc1ccco1	.	14%[59 µM]	.	.	.	.
[O]=[Cd]	.	31%[59 µM]	.	.	.	.
C[C@]12CC[C@H]3[C@@H](C[C@H](F)C4=CC(=O)CC[C@@]43C)[C@@H]1CC[C@@H]2O	.	19%[59 µM]	.	.	.	.
O=c1oc2ccccc2cc1-c1cn2cc(Cc3ccc(F)cc3)sc2n1	58%	51%[59 µM]	30%	.	-4%	.
COc1cc(OC)cc(C(=O)NC(=S)N2C[C@H]3C[C@H](C2)c2cccc(=O)n2C3)c1	2%	50µM*	?	-12%	-28%	-1
O=C1NCN(c2ccccc2)C12CCN(C(c1cccc3ccccc13)c1nnnn1-c1ccc3c(c1)OCCO3)CC2 (stereo unspecified)	.	.	.	-3%	.	10
Clc1ccc([C@H](Cn2ccnc2)OCc2csc3c(Cl)cccc23)c(Cl)c1	.	-26%[21.5 µM]	.	.	.	.
Cn1cc2c([N+](=O)[O-])cc([N+](=O)[O-])cc2n1	.	79µM*	?	.	.	.
CCOc1ccc(NC(=O)CN(c2ccc(Cl)cc2C)S(=O)(=O)c2ccccc2)cc1	20%	-42%[59 µM]	?	.	-12%	.
COc1ccc(-c2nc(CSCC(=O)N3CCN(c4ccc(F)cc4)CC3)c(C)o2)cc1	-24%	-49%[59 µM]	-25%	.	50µM*	.
SMILES	HP1b binding inh	G9a block	BAZ2B inh	PLK1 PBD inh	JMJD2A Tudor	PI5P4K alpha inh
COc1ccc(NC(=O)N2CC3(CCN(C(=O)Oc4ccccc4)CC3)C2)cc1	.	-9%[12.7 µM]	.	.	.	.
COc1cccc(C(=O)c2cn(CC(=O)Nc3cc(Cl)c(OC)cc3OC)c3nc(C)ccc3c2=O)c1	79%	8%[59 µM]	5%	.	-15%	.
O=C(O)/C=C\C(=O)Nc1ccc(Oc2ccc(Br)cc2)cc1	35%	?	50µM*	-3%	-14%	-21
O=[N+]([O-])c1ccc(S(=O)(=O)N2CCn3cccc3C2c2ccccc2F)cc1 (stereo unspecified)	13%	?	32µM*	.	?	.
CC12CN3CC(c4ccccc4)(CN(C1)C31CCCCC1)C2=O	19%	18%[59 µM]	3%	1%	2%	11
COCC(C)N(C(=O)CCl)c1c(C)csc1C (stereo unspecified)	.	10%[12.7 µM]	.	.	.	.
O=C(O)c1nn(Cc2ccc(Cl)cc2Cl)c2ccccc12	31%	2.2µM*!	1%	-17%	-10%	-3
C/C(=C/C=C/[C@@H](C)C(=O)O)[C@H]1CN[C@H](C(=O)O)[C@H]1CC(=O)O	21%	?	-2%	-8%	56µM*	2
COc1ccc(CN2CCCC(C(=O)c3ccc(Cl)cc3)C2)c(OC)c1 (stereo unspecified)	-13%	22%[0.501 µM]	-5%	24µM*	?	-4
O=C1NC(=O)N(c2ccc(Br)cc2)C(=O)/C1=C/c1ccsc1	27%	20µM*	14%	4.7µM*	-22%	-28
C=CCn1c(O)c(C(CC)=Nc2cccc(C(=O)O)c2)c(=O)[nH]c1=O	50%	?	-30%	-1%	-10%	?
CC(Oc1cc2oc(=O)c3c(c2cc1Cl)CCCC3)C(=O)NCc1ccccn1 (stereo unspecified)	6%	?	-7%[57.1 µM]	24µM*	-32%	4
CCC1(CC)C(=O)NC(=O)N(CCc2ccccn2)C1=O	25%	.	.	-2%	-1%	0
CCOC(=O)c1c(C)c(P(=S)(N2CCOCC2)N2CCOCC2)n(C)c1C	?	6.3µM*	?	27µM*	-25%	7
O=[N+]([O-])c1cc(-c2ccc([As](=O)(O)O)cc2)ccc1[As](=O)(O)O	.	50µM*	?	.	.	.
O=P(Oc1ccccc1)(Oc1ccccc1)c1ccccc1	80%	.	0.89µM*	-5%	34%	3
CC(=O)OCOCC(=O)OCO[P+](=O)C(OCOC(C)=O)c1cc([N+](=O)[O-])ccc1Oc1ccc(Br)cc1 (stereo unspecified)	.	14%[59 µM]	.	.	.	.
CCN(CC1CCCN(CCc2cccc(OC)c2)C1)C(=O)c1ccc(COC)o1 (stereo unspecified)	41%	28%	-2%	-1%	-20%	4
Cc1ccc(CN2CC3CC(C2)c2cccc(=O)n2C3)cc1 (stereo unspecified)	16%	-34%[12.7 µM]	-8%	-8%	-26%	.
O=C1CCCc2c1nc(-c1ccccc1)n2O	-14%	-24%[12.7 µM]	4%	?	-22%	.
COc1cccc(C2=CC(c3cc(Br)ccc3F)n3nnnc3N2)c1 (stereo unspecified)	64%	11µM*	8%	.	-10%	.
Nc1c(C(=O)Nc2cccc(F)c2)sc2nc(-c3cccs3)ccc12	53%	-1%[59 µM]	2%	.	13%	.
CC(C)(C)n1nnnc1C(c1cccc2ccccc12)N1CCC2(CC1)C(=O)NCN2c1ccccc1 (stereo unspecified)	.	.	.	0%	.	-8
